# In all, about 340,000 compounds went through this assay and about 1,000 (0.29%) were called active. Rule as the data show it: inconclusive = inhibition above about 29% without an active follow-up result; inactive = below that. These entries were drawn from the full list. Results with a measured potency or affinity are listed apart.
# Target: Genome polyprotein (Dengue virus type 2 (strain 16681-PDK53)) (UniProt P29991)
# Assay: Dengue-2 NS5 methyltransferase inhibitors, primary screen, biochemical, confirmation dose response (AID 588689)
# Conditions: Dengue-2 NS5 methyltransferase capping enzyme assay, at 25 µM, stronger effect = higher value
# [1] = measured here: pilot screen replicate inhibition
SMILES,inhibition,inhibition [1]
Cc1ccc(NC2CCCN(C(=O)c3cn4cc(Cl)ccc4n3)C2)cc1C (stereo not drawn),3.88% (inactive),
COc1ccccc1N1CCN(CC(=O)Nc2ccc(CN3CCCCC3)cc2)CC1,-7.05% (inactive),
CC1=C(C#N)C(c2ccc(O)cc2)C2=C(CCCC2=O)N1 (stereo not drawn),0% (inactive),
COc1ccc2cc(C3(C)NC(=O)N(CC(=O)NCCC4=CCCCC4)C3=O)ccc2c1 (stereo not drawn),-6.89% (inactive),-2.13%
Cc1cc(C)cc(NC(=S)NC2CC3CCCC(C2)N3C2CC2)c1 (stereo not drawn),-10.8% (inactive),
Cc1cc(C(F)(F)F)nn1CC(=O)N1CCOCC1,-2.05% (inactive),
CCN1C(=O)C(=O)N(CC(=O)Nc2cccc(C(F)(F)F)c2)C1=O,6.2% (inactive),
O=C(CN1C(=O)CNC1=O)Nc1cccc(C(F)(F)F)c1,-1.61% (inactive),
Cc1cccc(NC(=O)CN2C(=O)/C(=C3\SC(=S)N(CC4CCCO4)C3=O)c3ccccc32)c1 (stereo not drawn),-5.35% (inactive),
COc1ccc(NC(=O)CN2C(=O)/C(=C3\SC(=S)N(CCC(=O)O)C3=O)c3ccccc32)cc1,2.68% (inactive),
CC(=O)N1C(=S)NC(=O)/C1=C1/C(=O)N(CC(=O)Nc2cccc(C)c2)c2ccccc21,-2.91% (inactive),
O=C(CN1C(=O)/C(=C2\SC(=S)N(C3CCS(=O)(=O)C3)C2=O)c2ccccc21)Nc1ccccc1 (stereo not drawn),-1.82% (inactive),
CCO[C@H]1OC(C(=O)O)=C[C@@H](c2cn(C(C)=O)c3ccccc23)[C@@H]1CCCO,-0.8% (inactive),
Cc1ccccc1C(=O)NCCNC(=O)c1ccccn1,4.99% (inactive),
O=C(CSc1ccc(F)cc1)Nc1ccc(N2CCOCC2)c(Cl)c1,-4.54% (inactive),
CC(=O)N1CCN(CC(=O)Nc2ccccc2C(=O)NCc2ccc(C)cc2)CC1,-0.89% (inactive),
Cc1ccc(OCC(=O)OCC(=O)Nc2ccc3c(c2)OCO3)cc1C,-3.82% (inactive),
Cc1cc(C(=O)OCC(=O)NCc2ccc(Cl)cc2Cl)c(C)o1,-0.73% (inactive),
Clc1ccc(CN2CCSCC2)c(Cl)c1,-3.29% (inactive),2.1%
C=C(C)c1cccc(C(C)(C)NC(=O)N2CCCC(C)C2)c1 (stereo not drawn),-4.84% (inactive),
Cc1cc(=O)[nH]c(N/N=C/c2cc(C)n(CC(F)(F)F)c2C)n1,1.74% (inactive),
CC1CCN(C(=S)c2cn(Cc3ccc(F)cc3)c3ccccc23)CC1,-6.61% (inactive),
COCCN(C(=O)c1csnn1)C(C(=O)NC(C)(C)C)c1cccc(OC)c1 (stereo not drawn),0% (inactive),

SMILES,inhibition,inhibition [1]
N#Cc1cc(N2CCCCC2)c([N+](=O)[O-])cc1C#N,-5.36% (inactive),
O=[N+]([O-])c1cc(F)c(N2CCCCC2)cc1N1CCOCC1,-8.91% (inactive),
O=C(NCc1ccccc1Cl)C(=O)NCC1OCCN1S(=O)(=O)c1ccc(F)cc1 (stereo not drawn),-4.82% (inactive),
CCc1ccc2c(c1)C(=O)C(=O)N2CCS(=O)(=O)c1ccccc1,-11.6% (inactive),
O=C(O)C(Cc1ccccc1)N1C(=O)/C(=C/c2ccccc2)SC1=S (stereo not drawn),15.5% (inactive),
O=C(O)C(Cc1ccccc1)N1C(=O)/C(=C/c2cccnc2)SC1=S (stereo not drawn),8.37% (inactive),
COc1ccc(/C=C2\SC(=S)N(C(Cc3ccccc3)C(=O)O)C2=O)cc1 (stereo not drawn),20.7% (inactive),
COc1cccc(/C=C2/SC(=S)N(CCCC(=O)Nc3ccc(O)cc3)C2=O)c1,-5.15% (inactive),
COc1cc2c(=O)[nH]c3cc([N+](=O)[O-])ccc3c2cc1[N+](=O)[O-],8.05% (inactive),
CCC(=O)Nc1nnc(Cc2ccccc2)s1,1.61% (inactive),
CCN(CC)CCN1C(=O)C(=O)/C(=C(/O)c2ccc(S(=O)(=O)N3CCOCC3)cc2)C1c1ccc(Cl)cc1 (stereo not drawn),-6.64% (inactive),
O=S(=O)(Nc1cccc2ccccc12)c1cccs1,-1.29% (inactive),
COc1ccccc1NS(=O)(=O)c1cccs1,0% (inactive),
O=C(CN1C(=O)/C(=C\c2cccc(Br)c2)Oc2ccccc21)NCCCN1CCOCC1,0.88% (inactive),
O=C(CCCN1C(=O)/C(=C/c2ccccc2Cl)SC1=S)NNC(=O)c1ccccc1,8.33% (inactive),
O=C1/C(=C\c2cccc([N+](=O)[O-])c2O)SC(=S)N1Cc1ccccc1,32.5% (inactive),
Cc1cc(NC(=O)CN2C(=O)/C(=C/c3ccccc3F)SC2=S)no1,2.68% (inactive),
CCN1C(=O)C(=Cc2cccc(OC)c2Oc2ccc([N+](=O)[O-])cc2[N+](=O)[O-])SC1=S,-1.31% (inactive),
O/N=C/c1cc(Br)ccc1OCc1ccccc1F,8.73% (inactive),
O=C(CN1C(=O)/C(=C/c2cccc(Br)c2)SC1=S)N1CCCC1,-5.1% (inactive),
CN1CCN(c2ccc(NS(=O)(=O)c3ccc(Cl)cc3)cn2)CC1,-7.03% (inactive),
Cc1nnc(NC(=O)CC23CC4CC(CC(C4)C2)C3)s1,-6.26% (inactive),
O=C(Nc1ccc2c(c1)OCO2)C1CCN(S(=O)(=O)c2cccc3cccnc23)CC1,2.93% (inactive),

SMILES,inhibition,inhibition [1]
CCCOc1ccc(/C=C/C(=O)OCC(=O)N(C)c2c(N)n(Cc3ccccc3)c(=O)[nH]c2=O)cc1OCC,3.69% (inactive),
CC(C)N(O)C(=O)NC(C)(C)C,0% (inactive),
COc1ccc(NC2=CC(=O)N(C)C2=O)cc1,-10.2% (inactive),
COc1ccc(C(=O)Nc2cccc(-c3ccc4nncn4n3)c2)cc1OC,2.3% (inactive),
Cc1c(N=C/C=C2\N(C)c3ccccc3C2(C)C)c(=O)n(-c2ccccc2)n1C,-3.46% (inactive),
CCc1cc(=O)oc2c3c(cc(OCC(=O)NCCCn4ccnc4)c12)OC(C)(C)CC3,-1.45% (inactive),
OCC[C@H]1C[C@H](O)[C@@H](O)[C@]2(OCCc3ccccc32)O1,-1.2% (inactive),
COc1cc(CNc2ccc(N3CCCC3)cc2)cc(Cl)c1OC,13.9% (inactive),
COc1cc(CNc2ccc(N3CCCC3)cc2)ccc1OCc1ccccc1,12.3% (inactive),
CCOc1c(Cl)cc(CNc2ccc(S(N)(=O)=O)cc2)cc1OC,-1.46% (inactive),
CCOc1c(Br)cc(CNc2ccc(N3CCOCC3)cc2)cc1OC,70.4% (inactive),
COc1cc(CNc2ccc(S(N)(=O)=O)cc2)ccc1OCc1ccccc1F,-6.36% (inactive),
CCOc1cc(CNc2ccc(S(N)(=O)=O)cc2)cc(Cl)c1OC,3.64% (inactive),
Cc1nn(C)c(Cl)c1CN1CCCC(CCC(=O)NCc2ccccc2F)C1 (stereo not drawn),0% (inactive),
CCN1C(=O)[C@@H]2[C@@H](c3ccc(-c4ccc(OC)cc4)c(OC)c3)N3CCCC[C@@]3(C(=O)OC)[C@@H]2C1=O,17.5% (inactive),
CCN1CCN(C(=O)CCc2nnc(CCc3c[nH]c4ccccc34)o2)[C@@H](C)C1=O,-13.8% (inactive),
CN(C(=O)CSc1nnc(-c2cccnc2)n1-c1ccccc1F)C1CCS(=O)(=O)C1 (stereo not drawn),5.09% (inactive),
CC(=O)C1=C(c2ccc(Br)cc2)C(=O)c2ccccc2C1=O,35% (inactive),
O=C(C1=C(c2ccccc2)C(=O)c2ccccc2C1=O)c1ccccc1,3.59% (inactive),
Cc1cc(C)cc(NC2=C(N)C(=O)c3ccccc3C2=O)c1,13% (inactive),
Nc1ccc(NC(=O)c2ccccc2)c2c1C(=O)c1ccccc1C2=O,3.24% (inactive),
COc1cc(NS(=O)(=O)c2ccc(C)cc2)c2c(c1N)C(=O)c1ccccc1C2=O,9.7% (inactive),
Nc1ccccc1NC(=O)c1ccccc1,3.27% (inactive),

SMILES,inhibition,inhibition [1]
O=C(NCCc1nc2ccccc2[nH]1)/C(=C/c1ccc2c(c1)OCO2)NC(=O)c1ccc(Cl)cc1Cl,-5.82% (inactive),
CCCCNC(=O)COC(=O)c1c2c(nc3ccccc13)CCC2,4.4% (inactive),
Cn1ccnc1C1CCCCN1C(=O)c1cc(COc2ccc(F)cc2F)on1 (stereo not drawn),1.47% (inactive),
O=C1C(Cl)=C(N2CCOCC2)C(=O)N1CCc1ccccc1,-0.8% (inactive),
CC(C)c1ccc(S(=O)(=O)Nc2ccc(N3CCOCC3)cc2)cc1,-9.76% (inactive),
CN1CCN(C2=C(Cl)C(=O)N(c3ccc(Cl)cc3)C2=O)CC1,14.2% (inactive),
O=C1C(Cl)=C(N2CCN(Cc3ccccc3)CC2)C(=O)N1c1ccccc1,67.7% (inactive),
CN(C)C1=C(Cl)C(=O)N(c2ccc(Cl)c(Cl)c2)C1=O,26.8% (inactive),
Cc1ccc(N2C(=O)C(Cl)=C(N3CCCCCC3)C2=O)cc1,-6.21% (inactive),
Cc1cccc(C)c1N1C(=O)C(Cl)=C(N2CCCC2)C1=O,-10.8% (inactive),
O=C(Nc1cccc(-n2cccn2)c1)C1CCCN(Cc2cc3ccccc3[nH]2)C1 (stereo not drawn),-16.8% (inactive),
COc1ccc(N2CCN(C3CCCN(C(=O)CN4CCCC4=O)C3)CC2)cc1 (stereo not drawn),-4.52% (inactive),
COCCCN1Cc2cccc(C(=O)O)c2C1=O,-4.84% (inactive),
O=C(CCCc1nc(-c2ccc(Cl)cc2)no1)NCC1CCCO1 (stereo not drawn),1.63% (inactive),
CC1(C)CC(=O)C(C2=NC3(CCCCC3)Cc3ccccc32)=C(O)C1,2.33% (inactive),
C=C(C1=CCN(S(=O)C(C)(C)C)[C@@H]1CCO)c1ccccc1 (stereo partly drawn),0.33% (inactive),-2.42%
COc1ccc(/C=C(\C#N)C(=O)Nc2cc(S(=O)(=O)N3CCOCC3)ccc2N2CCCC2)cc1,-4.53% (inactive),
COc1ccc(-c2nc(-c3ccccn3)no2)cc1,-2.71% (inactive),
COC(=O)c1ccccc1N(C)S(C)(=O)=O,-6.11% (inactive),
COc1ccccc1N1CCN(CCNC(=O)Nc2cccc(C)c2C)CC1,-5.61% (inactive),
Cc1ccccc1NC(=O)c1cccc(N2C(=O)C3CCCCC3C2=O)c1 (stereo not drawn),-9.97% (inactive),

# From PubChem BioAssay AID588689 (Southern Research Specialized Biocontainment Screening …, 2011)
